CHX counter: Cycloheximide Counterscreen for Small Molecule Inhibitors of Shiga Toxin; max response, %; 300,000 compounds, 12% hits; cell reporter, cycloheximide protein synthesis inhibition counterscreen; in the data active = max response mostly above about 13%, no sharp cut-off; inactive = mostly below about 14%; note: read at 38.3 µM for the half of the compounds with a filed dose
Pf growth 48h: Primary qHTS for delayed death inhibitors of the malarial parasite plastid, 48 hour incubation; 310,000 compounds, 5.9% hits; Potency, µM (highest dose often 28.7 µM), most hits filed as inhibitors; P. falciparum luciferase growth in erythrocytes, 48 h; AID 504832, 2011
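Compounds are pin-transferred into medium, infected erythrocytes (2% hematocrit, 0.1% parasitemia final) are added, and plates sit one parasite generation at 37 C in 5% CO2. Detection reagent is then added and luminescence measured.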
HCMV inh: qHTS Assay for inhibitors of the human cytomegalovirus (HCMV) | HFF cells, HCMV-luciferase reporter, 72 h; active compounds read low | activity change, negative = inhibition, % at 57.5 µM | 410,000 compounds, 4.5% hits | AID 1259415, 2018; in the data active = activity change below about -60%; inconclusive = no clear call, values can overlap the other calls; inactive = above about -39%
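Cell-based, HFFs, 1000 cells/well, 16 h 37C; cpds in DMSO + HCMV-luc, MOI 1 PFU/cell; 72 h 37C; OneGlo luminescence after 5 min RT; norm. to buffer vs Salinomycin 10uM.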
HCV inh: qHTS Assay for Inhibitors of Hepatitis C Virus (HCV) | Huh7.5.1 HCVcc-Cre infection, luciferase reporter, 44 h | Potency, µM (top dose mostly 41.8 µM), most hits filed as inhibitors | 340,000 compounds, 3.4% hits
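HCVcc-Cre virus at an moi near 0.5 was added right after compound to cells cultured 4 h from seeding (1,000 cells/well). Luciferase activity was determined 44 h later, 15 min after substrate addition at RT.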
Shiga inhibitor: A qHTS for Small Molecule Inhibitors of Shiga Toxin | Vero cells, Shiga toxin protein synthesis inhibition reporter | inhibition, % at 38.7 µM | 290,000 compounds, 9.2% hits | AID 2315, 2010; in the data active = inhibition mostly above about 28%, no sharp cut-off; inactive = mostly below about 43%
Pf growth 96h: Primary qHTS for delayed death inhibitors of the malarial parasite plastid, 96 hour incubation; P. falciparum luciferase reporter growth, 96 h; Potency, µM (series often up to 28.7 µM), usual class: inhibitors; 320,000 compounds, 6.9% hits; AID 504834, 2011
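Compounds incubated with erythrocytes infected by luciferase-expressing P. falciparum (2% hematocrit, 0.05% parasitemia final) for 96 hours, 37 C in 5% CO2. Growth inhibition scored as decreased luciferase luminescence.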
A number is an active result; . = inactive; ? = inconclusive; / = no result given. Only some compounds are listed: those with a hit (about 21% of all), similar ones and a draw of the others. Unless noted, calls come from the whole dose curve; as a rule, active = well fitted inhibition curve with a large enough effect; inconclusive = small, poorly fitted or top-dose-only effect, or another doubt; inactive = no such curve, though single readings can be large or run the other way.

SMILES	CHX counter	Pf growth 48h	HCMV inh	HCV inh	Shiga inhibitor	Pf growth 96h
NC(=O)c1ccc(OCC2CCCO2)cc1 (stereo not drawn)	.	.	.	?	.	.
CCC[C@@H]1CC2=CC(=O)CC[C@]2(C)[C@H]2CC[C@@]3(C)[C@@H](CC[C@@]34CCC(=O)O4)[C@H]12	.	/	/	/	.	/
C[C@@H]1CN([C@@H](C)CO)C(=O)CCCn2nncc2CO[C@H]1CN(C)C	/	/	.	/	/	/
CCc1cc(C(=O)Nc2cnn(Cc3ccccc3C)c2)no1	/	/	.	/	/	/
Cc1[nH]c(C)c(S(=O)(=O)NCCc2ccccc2)c1C(=O)N1CCCCC1	.	.	.	.	.	.
CN(Cc1ccon1)Cc1cn(C)nc1-c1cccc(Cl)c1	33	.	.	.	.	.
CC1CCCN(C(=O)COC(=O)Cn2cnc3ccccc32)C1 (stereo not drawn)	/	/	.	.	/	/
Oc1ccc(/C=N/N=C/c2ccc(O)cc2)cc1	50	?	.	.	115	.
FC(F)(F)c1ccc2c(c1)ncc1c(-c3ccccc3)nn(-c3ccccc3)c12	/	/	.	/	/	/
CC(Oc1ccc(Cl)cc1Cl)C(=O)N(C)c1ccccc1 (stereo not drawn)	.	.	-67	.	.	?
CCOc1cccc(C(=O)Nc2ccc3[nH]ncc3c2)c1	36	.	.	.	22	.
Cc1[nH]c2ccccc2c1C(=O)C(=O)N1CCOCC1	.	.	.	.	.	?
CCc1ccc(OCC(=O)NC2CCCCC2)c(Br)c1	.	.	.	?	.	11.7µM
CC(=O)N1CCc2cc(S(=O)(=O)N3CCOCC3)ccc21	.	/	.	.	.	?
Cc1cc(C)c2c(=O)cc(C(F)(F)F)oc2n1	.	.	.	.	.	.
CC1(CO)COC2(OC1)C(=O)Nc1ccccc12 (stereo not drawn)	/	.	-76	.	/	?
O=C(NCc1ccco1)c1ccc2nc3sc4c(c3c(=O)n2c1)CCCC4	60.0	.	/	?	98.9	1.85µM
O=S(=O)(NCCNS(=O)(=O)c1cccs1)c1cccs1	.	.	.	.	.	?
COc1ccccc1CNC(=O)CCCCn1c(=O)c2ccccc2n(CC(=O)Nc2c(C)cc(C)cc2C)c1=O	/	/	.	/	/	/
CSc1ccc(CNCc2c(C(=O)O)c(C)n(Cc3ccc(F)cc3Cl)c2C)cc1	/	/	.	/	/	/
CC1=CC(=NOC(=O)c2cccc([N+](=O)[O-])c2)C=C(C)C1=O	23	?	.	?	.	/
CC(=O)Nc1ccc(S(=O)(=O)N2CCC(n3c(C(F)(F)F)nc4cccnc43)CC2)cc1	/	/	.	/	/	/
O=C(c1ccc(N2CCCC2)c([N+](=O)[O-])c1)N1CCc2ccccc2C1	/	?	?	?	/	.
COc1ccc(-c2nc(CN3CCC(c4ccccc4)CC3)c(C)o2)cc1OC	.	12µM	-65	?	.	13µM
COc1cc(C(=S)N2CCOCC2)cc(Br)c1OS(=O)(=O)c1ccccc1	.	.	.	.	.	?
CCOC(=O)C1CCN(c2cc3c(cc2NC(=O)c2ccc(F)cc2)n(C)c(=O)n3C)CC1	.	12µM	.	?	.	.
COC(=O)c1sc(N2C(=O)C(O)=C(C(=O)c3ccc(C)o3)C2c2cccs2)nc1C (stereo not drawn)	.	?	/	.	.	?
O=C1C(O)=C(O)C(=O)c2ccccc21	/	/	.	.	/	/
Cc1ccc(C(=O)Nc2cnc3ccccc3c2)cc1	.	/	-81.3	.	.	.

Screens (PubChem BioAssay)
